Assay results published in the OligoGym collection.

These sequences were tested against PHACTR4 (assay: pooled miR-30 sensor sort-seq; sequence = guide strand). Conditions: shRNA.
Note: reference of the scale not given here.

| Sequence | sensor-assay potency score (higher = more potent) |
| --- | --- |
| TTCCTTTTTCTGATCTTCCTGC | 0.429 |
| TTTGATAACAATGTACCACTGT | 0.882 |
| TTAGGTTGCAATATATTGCGTT | 0.996 |
| TTGATAACAATGTACCACTGTT | -0.00481 |
| TTCATGAACCTCCATCTCGGAG | -1.12 |
| TTAAACCTCAGAATCTTCCTGG | 0.724 |
| TTCATCTTCTTCATCTCGGTAC | 0.467 |
| TTCCAGTTGAGCCTAGTCGTTT | -1.14 |
| TTGACTGAGCTTTCTAGTGAGC | -0.776 |
| TTTCGCATAGATATTTTCCGTT | -0.285 |
| TTCTTTAACATGGCATCGCTTG | -0.642 |
| TCTTGAAGTACAATACACCAGG | -0.827 |

Each sequence was assayed against PHF15 in the same assay as above. Conditions: shRNA.

| Sequence | sensor-assay potency score (higher = more potent) |
| --- | --- |
| TTGACCTCATCGTTGTCTGCTA | -0.147 |
| TTGAACTTGACCTCATCGTTGT | 0.744 |
| TAATATAGTCCGCATTTCCAGG | -1.26 |
| TCTAACCCTCTCTAGGTCCTGC | 0.0914 |
| TTGTCTGGAGTCGTCCGTGAAC | -1.11 |
